Measured values reported in the supplement of paper PMC10646978.
± gives the standard deviation.

Experiments:
Conditions in all cases: modulator concentration 10 µM
[1] = test system: RAW-Dual (murine macrophage reporter line); assay: NF-kB reporter (SEAP) activity fold change vs agonist alone; higher = enhanced NF-kB activity
Summary of the method: (§1)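 RAW-Dual murine macrophage reporter cells were seeded at 50 000 per well in 384-well plates and pre-incubated 1 hour at 37 °C with compound pin-transferred to 10 μM final. After 1 hour, a PRR agonist was added and cells incubated overnight. Supernatant NF-κB (SEAP, QUANTI-Blue, 620 nm absorbance) and IRF (Lucia luciferase, QUANTI-Luc, luminescence) signals were divided by the mean agonist-only control on the same plate to give fold change. Two replicate plates were averaged, with errors by propagation.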

[2] = test system: RAW-Dual (murine macrophage reporter line); assay: IRF reporter (Lucia luciferase) activity fold change vs agonist alone; higher = enhanced IRF activity
Summary of the method: as §1

[3] = test system: RAW-Dual (murine macrophage reporter line); assay: viability score (confluency relative to resting cells, overnight) (fraction); higher = more viable, active = viable (0.7 or more)
Summary of the method: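 Overnight exposure to 10 μM final compound was carried out on RAW-Dual macrophages in 384-well plates. IncuCyte software generated two confluency masks over all wells imaged with IncuCyte. The viability score gives confluency in relation to resting cells. A compound met the cutoff if each mask exceeded 70% of resting cells.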

[4] = agonist: CpG ODN 1826 0.5 ug/mL

CC1CCN(c2nccnc2Oc2ccc(C(=O)N3CCN(c4ccc(F)cc4)CC3)cc2)CC1 was tested, and the NF-kB reporter [1, 4] was 0.803 ± 0.071, the NF-kB reporter ([1]; agonist: LPS 0.1 ug/mL) was 1.1 ± 0.062 and the NF-kB reporter ([1]; agonist: MPLA […]) was 0.709 ± 0.047. The IRF reporter ([2]; agonist: 3'3'-cGAMP 10 ug/mL) was 0.684 ± 0.032, the IRF reporter ([2]; agonist: LPS 0.1 ug/mL) was 1.26 ± 0.18 and the IRF reporter ([2]; agonist: MPLA […]) was 1.11 ± 0.07. The viability score [3] was 0.964 (active).
Work on O=C(NC(=S)Nc1ccccc1C(F)(F)F)c1cccc(I)c1 yielded an NF-kB reporter [1, 4] of 0.927 ± 0.088, an NF-kB reporter ([1]; agonist: LPS 0.1 ug/mL) of 0.989 ± 0.076 and an NF-kB reporter ([1]; agonist: MPLA […]) of 0.9 ± 0.066. It also gave an IRF reporter ([2]; agonist: 3'3'-cGAMP 10 ug/mL) of 0.989 ± 0.025, an IRF reporter ([2]; agonist: LPS 0.1 ug/mL) of 1.24 ± 0.13 and an IRF reporter ([2]; agonist: MPLA […]) of 1.09 ± 0.14. The viability score [3] was 1.01 (active).
In the case of COC(=O)C1=C(C)NC(C)=C(C(=O)OCCN(C)Cc2ccccc2)C1c1cccc([N+](=O)[O-])c1.Cl (stereo unspecified), the NF-kB reporter [1, 4] is reported as 0.996 ± 0.055, the NF-kB reporter ([1]; agonist: LPS 0.1 ug/mL) is reported as 0.91 ± 0.074 and the NF-kB reporter ([1]; agonist: MPLA […]) is reported as 0.887 ± 0.047. The IRF reporter ([2]; agonist: 3'3'-cGAMP 10 ug/mL) was 1.1 ± 0.052, the IRF reporter ([2]; agonist: LPS 0.1 ug/mL) was 1.01 ± 0.16 and the IRF reporter ([2]; agonist: MPLA […]) was 0.988 ± 0.29. The viability score [3] was 0.397 (inactive).
COc1ccc(-c2coc3cc(O)cc(O)c3c2=O)cc1 gave an NF-kB reporter [1, 4] of 1.87 ± 0.54, an NF-kB reporter ([1]; agonist: LPS 0.1 ug/mL) of 1.27 ± 0.083 and an NF-kB reporter ([1]; agonist: MPLA […]) of 1.73 ± 0.13. It also gave an IRF reporter ([2]; agonist: 3'3'-cGAMP 10 ug/mL) of 0.919 ± 0.071, an IRF reporter ([2]; agonist: LPS 0.1 ug/mL) of 1.32 ± 0.18 and an IRF reporter ([2]; agonist: MPLA […]) of 1.37 ± 0.14. For the same compound, the viability score [3] was 0.623 (inactive).
For COc1ccc(C(C)(C#N)CC#N)cc1 (stereo unspecified), the NF-kB reporter [1, 4] was 1.11 ± 0.089, the NF-kB reporter ([1]; agonist: LPS 0.1 ug/mL) was 0.941 ± 0.1 and the NF-kB reporter ([1]; agonist: MPLA […]) was 1.04 ± 0.1. The IRF reporter ([2]; agonist: 3'3'-cGAMP 10 ug/mL) was 1.06 ± 0.035, the IRF reporter ([2]; agonist: LPS 0.1 ug/mL) was 1.29 ± 0.19 and the IRF reporter ([2]; agonist: MPLA […]) was 1.47 ± 0.31. For the same compound, the viability score [3] was 1.03 (active).
Compound CC1=NN(C(=O)OC(C)(C)C)C(O)(c2ccncc2)C1 (stereo unspecified) has an NF-kB reporter [1, 4] of 1.03 ± 0.084, an NF-kB reporter ([1]; agonist: LPS 0.1 ug/mL) of 1.01 ± 0.1 and an NF-kB reporter ([1]; agonist: MPLA […]) of 0.886 ± 0.084. It also gave an IRF reporter ([2]; agonist: 3'3'-cGAMP 10 ug/mL) of 0.979 ± 0.081, an IRF reporter ([2]; agonist: LPS 0.1 ug/mL) of 1.14 ± 0.14 and an IRF reporter ([2]; agonist: MPLA […]) of 1.22 ± 0.2. For the same compound, the viability score [3] was 1.03 (active).
CC(c1ccccc1)c1nnc(NC(=O)c2ccco2)s1 (stereo unspecified) was tested, and the NF-kB reporter [1, 4] was 0.853 ± 0.29, the NF-kB reporter ([1]; agonist: LPS 0.1 ug/mL) was 1.12 ± 0.12 and the NF-kB reporter ([1]; agonist: MPLA […]) was 1.04 ± 0.1. It also gave an IRF reporter ([2]; agonist: 3'3'-cGAMP 10 ug/mL) of 0.906 ± 0.027, an IRF reporter ([2]; agonist: LPS 0.1 ug/mL) of 1.13 ± 0.23 and an IRF reporter ([2]; agonist: MPLA […]) of 1.3 ± 0.32. The viability score [3] was 0.968 (active).
In the case of O=C(Cc1ccc([N+](=O)[O-])cc1)NN=Cc1cccnc1, the NF-kB reporter [1, 4] is reported as 1.05 ± 0.083, the NF-kB reporter ([1]; agonist: LPS 0.1 ug/mL) is reported as 1.02 ± 0.074 and the NF-kB reporter ([1]; agonist: MPLA […]) is reported as 0.972 ± 0.041. For the same compound, the IRF reporter ([2]; agonist: 3'3'-cGAMP 10 ug/mL) was 0.86 ± 0.066, the IRF reporter ([2]; agonist: LPS 0.1 ug/mL) was 1.09 ± 0.053 and the IRF reporter ([2]; agonist: MPLA […]) was 1.03 ± 0.14. For the same compound, the viability score [3] was 1 (active).
With O=C(c1cc2ccccc2o1)N1CC(N2C(=O)CCC2=O)C1 the NF-kB reporter [1, 4] was 0.894 ± 0.054, the NF-kB reporter ([1]; agonist: LPS 0.1 ug/mL) was 0.957 ± 0.076 and the NF-kB reporter ([1]; agonist: MPLA […]) was 1.05 ± 0.066. It also gave an IRF reporter ([2]; agonist: 3'3'-cGAMP 10 ug/mL) of 1.03 ± 0.055, an IRF reporter ([2]; agonist: LPS 0.1 ug/mL) of 1.32 ± 0.26 and an IRF reporter ([2]; agonist: MPLA […]) of 1.44 ± 0.38. The viability score [3] was 0.985 (active).
Work on Cc1c(C)c2c(c(C)c1O)CCC(C)(C(=O)O)O2 (stereo unspecified) [Prestw-530] yielded an NF-kB reporter [1, 4] of 1.14 ± 0.13, an NF-kB reporter ([1]; agonist: LPS 0.1 ug/mL) of 1.03 ± 0.078 and an NF-kB reporter ([1]; agonist: MPLA […]) of 0.98 ± 0.03. The IRF reporter ([2]; agonist: 3'3'-cGAMP 10 ug/mL) was 0.986 ± 0.042, the IRF reporter ([2]; agonist: LPS 0.1 ug/mL) was 0.98 ± 0.054 and the IRF reporter ([2]; agonist: MPLA […]) was 1.03 ± 0.1. The viability score [3] was 0.998 (active).
Compound Cc1cnc2c(c1N1CCC(Cc3ccccc3)CC1)c(=O)n(C)c(=O)n2C has an NF-kB reporter [1, 4] of 0.97 ± 0.06, an NF-kB reporter ([1]; agonist: LPS 0.1 ug/mL) of 1.08 ± 0.084 and an NF-kB reporter ([1]; agonist: MPLA […]) of 0.996 ± 0.051. It also gave an IRF reporter ([2]; agonist: 3'3'-cGAMP 10 ug/mL) of 1.06 ± 0.044, an IRF reporter ([2]; agonist: LPS 0.1 ug/mL) of 1.01 ± 0.088 and an IRF reporter ([2]; agonist: MPLA […]) of 1.07 ± 0.26. For the same compound, the viability score [3] was 0.999 (active).
With O=C(NC(=S)c1c(-c2ccccc2)cc2ccccn12)c1ccccc1 the NF-kB reporter [1, 4] was 0.746 ± 0.058, the NF-kB reporter ([1]; agonist: LPS 0.1 ug/mL) was 0.786 ± 0.038 and the NF-kB reporter ([1]; agonist: MPLA […]) was 0.883 ± 0.078. The IRF reporter ([2]; agonist: 3'3'-cGAMP 10 ug/mL) was 0.516 ± 0.03, the IRF reporter ([2]; agonist: LPS 0.1 ug/mL) was 1.18 ± 0.086 and the IRF reporter ([2]; agonist: MPLA […]) was 1.36 ± 0.18. For the same compound, the viability score [3] was 1.01 (active).
CCc1c2c(nc3ccc(OC(=O)N4CCC(N5CCCCC5)CC4)cc13)-c1cc3c(c(=O)n1C2)COC(=O)[C@]3(O)CC.Cl.O.O.O was tested, and the NF-kB reporter [1, 4] was 1.06 ± 0.25, the NF-kB reporter ([1]; agonist: LPS 0.1 ug/mL) was 1.41 ± 0.23 and the NF-kB reporter ([1]; agonist: MPLA […]) was 1.54 ± 0.55. The IRF reporter ([2]; agonist: 3'3'-cGAMP 10 ug/mL) was 0.866 ± 0.042, the IRF reporter ([2]; agonist: LPS 0.1 ug/mL) was 1.35 ± 0.35 and the IRF reporter ([2]; agonist: MPLA […]) was 1.2 ± 0.16. For the same compound, the viability score [3] was 0.975 (active).
Work on Cn1cnc2c(F)c(Nc3ccc(Br)cc3Cl)c(C(=O)NOCCO)cc21 yielded an NF-kB reporter [1, 4] of 0.288 ± 0.015, an NF-kB reporter ([1]; agonist: LPS 0.1 ug/mL) of 0.124 ± 0.0099 and an NF-kB reporter ([1]; agonist: MPLA […]) of 0.183 ± 0.013. It also gave an IRF reporter ([2]; agonist: 3'3'-cGAMP 10 ug/mL) of 0.852 ± 0.061, an IRF reporter ([2]; agonist: LPS 0.1 ug/mL) of 3.68 ± 0.24 and an IRF reporter ([2]; agonist: MPLA […]) of 2.42 ± 0.19. The viability score [3] was 0.684 (inactive).
In the case of Cl.N=C(N)NCCC[C@H](N)C(=O)O, the NF-kB reporter [1, 4] is reported as 1.12 ± 0.27, the NF-kB reporter ([1]; agonist: LPS 0.1 ug/mL) is reported as 0.995 ± 0.08 and the NF-kB reporter ([1]; agonist: MPLA […]) is reported as 1.03 ± 0.081. The IRF reporter ([2]; agonist: 3'3'-cGAMP 10 ug/mL) was 0.896 ± 0.036, the IRF reporter ([2]; agonist: LPS 0.1 ug/mL) was 1.38 ± 0.15 and the IRF reporter ([2]; agonist: MPLA […]) was 1.2 ± 0.23. The viability score [3] was 1.01 (active).
Cc1ccccc1C(=O)N1CC(S(=O)(=O)CC(C)C)C1 was tested, and the NF-kB reporter [1, 4] was 0.961 ± 0.082, the NF-kB reporter ([1]; agonist: LPS 0.1 ug/mL) was 0.907 ± 0.076 and the NF-kB reporter ([1]; agonist: MPLA […]) was 0.854 ± 0.052. For the same compound, the IRF reporter ([2]; agonist: 3'3'-cGAMP 10 ug/mL) was 1.04 ± 0.071, the IRF reporter ([2]; agonist: LPS 0.1 ug/mL) was 1.04 ± 0.13 and the IRF reporter ([2]; agonist: MPLA […]) was 0.899 ± 0.38. For the same compound, the viability score [3] was 1.02 (active).
CCOc1ccc(-c2ccc(=O)n(CCNS(=O)(=O)CCc3ccccc3)n2)cc1 showed an NF-kB reporter [1, 4] of 1.08 ± 0.081, an NF-kB reporter ([1]; agonist: LPS 0.1 ug/mL) of 1.22 ± 0.13 and an NF-kB reporter ([1]; agonist: MPLA […]) of 1.06 ± 0.083. For the same compound, the IRF reporter ([2]; agonist: 3'3'-cGAMP 10 ug/mL) was 1.2 ± 0.078, the IRF reporter ([2]; agonist: LPS 0.1 ug/mL) was 0.984 ± 0.07 and the IRF reporter ([2]; agonist: MPLA […]) was 1.3 ± 0.27. The viability score [3] was 0.995 (active).
Compound CC(C)Nc1cc(-c2c[nH]c(C(=O)N[C@H](CO)c3cccc(Cl)c3)c2)c(Cl)cn1 has an NF-kB reporter [1, 4] of 0.208 ± 0.012, an NF-kB reporter ([1]; agonist: LPS 0.1 ug/mL) of 0.0734 ± 0.0045 and an NF-kB reporter ([1]; agonist: MPLA […]) of 0.158 ± 0.01. For the same compound, the IRF reporter ([2]; agonist: 3'3'-cGAMP 10 ug/mL) was 0.677 ± 0.022, the IRF reporter ([2]; agonist: LPS 0.1 ug/mL) was 1.46 ± 0.12 and the IRF reporter ([2]; agonist: MPLA […]) was 0.62 ± 0.093. For the same compound, the viability score [3] was 0.742 (active).
